From the supplement of paper PMC13380429
Values without a mark were called inactive.

test system: Vero E6 infected with SARS-CoV-2; experiment: SARS-CoV-2 infection rate relative to infected DMSO; higher = more infection, active = 60 or less; details: 24 h

With `N=C(N)NCCC[C@@H](N)C(=O)N[C@@H](CCCNC(=N)N)C(=O)N1CCC[C@H]1C(=O)N1C[C@H](O)C[C@H]1C(=O)NCC(=O)N[C@@H](Cc1cccs1)C(=O)N[C@@H](CO)C(=O)N1Cc2ccccc2C[C@@H]1C(=O)N1[C@H](C(=O)N[C@@H](CCCNC(=N)N)C(=O)O)C[C@@H]2CCCC[C@@H]21` [icatibant-acetate] (10 µM) as the compound, how does the SARS-CoV-2 infection rate read?
The SARS-CoV-2 infection rate was 102%.

How did the SARS-CoV-2 infection rate turn out when `O=S(=O)(O)Oc1ccc(C(c2ccc(OS(=O)(=O)O)cc2)c2ccccn2)cc1` [sodium-picosulfate] (10 µM) was run?
The SARS-CoV-2 infection rate was 101%.

With `CNC[C@H](O)c1cccc(O)c1` [phenylephrine] (10 µM) as the compound, how does the SARS-CoV-2 infection rate read?
Its SARS-CoV-2 infection rate is 110%.

How did the SARS-CoV-2 infection rate turn out when `NCc1cc(O)no1` [muscimol] (10 µM) was run?
The SARS-CoV-2 infection rate was 111%.

With `c1ccc2c(Oc3nc(Nc4ccc(N5CCOCC5)cc4)c4ncn(C5CCCCC5)c4n3)cccc2c1` [purmorphamine] (10 µM) as the compound, how does the SARS-CoV-2 infection rate read?
The SARS-CoV-2 infection rate was 113%.

With `Nc1nc(N)nc(-c2cc(Cl)ccc2Cl)n1` [irsogladine] (10 µM) as the compound, how does the SARS-CoV-2 infection rate read?
The SARS-CoV-2 infection rate was 94.5%.

With `COc1ccc(S(=O)(=O)Nc2c(C)cc(C)cc2C)cc1` (10 µM) as the compound, how does the SARS-CoV-2 infection rate read?
The SARS-CoV-2 infection rate was 80.5%.

`Cc1ccnc2c1NC(=O)c1cccnc1N2C1CC1` [nevirapine] (10 µM) was tested. Which SARS-CoV-2 infection rate did it give?
The SARS-CoV-2 infection rate was 104%.

With `CN(C)CC[C@@](O)(c1ccccc1)c1ccccc1Cl` [clofedanol] (10 µM) as the compound, how does the SARS-CoV-2 infection rate read?
Its SARS-CoV-2 infection rate is 110%.

With `CC(=O)OC/C=C(C)/C=C/C=C(C)/C=C/C1=C(C)CCCC1(C)C` [retinyl-acetate] (10 µM) as the compound, how does the SARS-CoV-2 infection rate read?
The SARS-CoV-2 infection rate was 113%.

`CCOC(=O)C1=C(C)NC(C)=C(C(=O)OC)C1c1cccc(Cl)c1Cl` (stereo not given) [felodipine] (10 µM) was tested. Which SARS-CoV-2 infection rate did it give?
The SARS-CoV-2 infection rate was 112%.

For `C=C[C@H]1CN2CC[C@H]1C[C@@H]2[C@@H](O)c1ccnc2ccc(OC)cc12` [quinidine] (10 µM), which SARS-CoV-2 infection rate is on record?
Its SARS-CoV-2 infection rate is 108%.

With `Cc1cc(N2CCOCC2)ccc1Nc1nc(NC2CCCCC2)c2nc[nH]c2n1` (10 µM) as the compound, how does the SARS-CoV-2 infection rate read?
The SARS-CoV-2 infection rate was 90.5%.

With `O=C1c2c(O)cccc2Cc2cccc(O)c21` [anthralin] (10 µM) as the compound, how does the SARS-CoV-2 infection rate read?
The SARS-CoV-2 infection rate was 94%.

`C=CC(=O)Nc1cccc(Oc2nc(Nc3ccc(N4CCN(C)CC4)cc3)nc3ccsc23)c1` [olmutinib] (0.833333 µM) was tested. Which SARS-CoV-2 infection rate did it give?
The SARS-CoV-2 infection rate was 94.5%.

For `C[C@@H](c1ccc2nccn2c1)n1nnc2ncc(-c3cnn(C)c3)nc21` [savolitinib] (10 µM), which SARS-CoV-2 infection rate is on record?
The SARS-CoV-2 infection rate was 104%.

With `Nc1ccncc1` [dalfampridine] (10 µM) as the compound, how does the SARS-CoV-2 infection rate read?
The SARS-CoV-2 infection rate was 103%.

For `Cc1ccc(Sc2cncc3sc(C(N)=O)cc23)cc1` (10 µM), which SARS-CoV-2 infection rate is on record?
Its SARS-CoV-2 infection rate is 114%.

For `O=C(O)[C@H](O)[C@@H](O)[C@H](O[C@@H]1O[C@H](CO)[C@H](O)[C@H](O)[C@H]1O)[C@H](O)CO` [maltobionic-acid] (10 µM), which SARS-CoV-2 infection rate is on record?
Its SARS-CoV-2 infection rate is 92.5%.

For `CC(=O)N(C)c1cccc(-c2ccnc3c(C(=O)c4cccs4)cnn23)c1` [indiplon] (10 µM), which SARS-CoV-2 infection rate is on record?
The SARS-CoV-2 infection rate was 116%.

Which SARS-CoV-2 infection rate does the source give for `O=C(Nc1ccccc1Br)N[C@@H]1CCN(c2ccc(C(F)(F)F)cn2)C1` (10 µM) here?
Its SARS-CoV-2 infection rate is 94.5%.

Which SARS-CoV-2 infection rate does the source give for `Nc1cc(C(F)(F)F)c(-c2nc(N3CCOCC3)nc(N3CCOCC3)n2)cn1` (10 µM) here?
The SARS-CoV-2 infection rate was 114%.

With `O=C1N[C@@H]2[C@@H](O)[C@@H](O)[C@H](O)[C@@H](CO)N2C1=O` [kifunensine] (10 µM) as the compound, how does the SARS-CoV-2 infection rate read?
The SARS-CoV-2 infection rate was 94%.

For `Nc1ccn([C@H]2C[C@H](O)[C@@H](CO)O2)c(=O)n1` [torcitabine] (10 µM), which SARS-CoV-2 infection rate is on record?
The SARS-CoV-2 infection rate was 108%.

`CC(=O)N1CC[N+](C)(C)CC1` [4-acetyl-1,1-dimethylpiperazinium] (10 µM) was tested. Which SARS-CoV-2 infection rate did it give?
The SARS-CoV-2 infection rate was 88.5%.

Which SARS-CoV-2 infection rate does the source give for `Cc1n[nH]c2ccc(-c3cncc(OC[C@@H](N)Cc4ccccc4)c3)cc12` (10 µM) here?
The SARS-CoV-2 infection rate was 92.5%.

Which SARS-CoV-2 infection rate does the source give for `Cc1ccc(O)c([C@H](CCN(C(C)C)C(C)C)c2ccccc2)c1` [tolterodine] (10 µM) here?
Its SARS-CoV-2 infection rate is 77.5%.

`OCc1cc([C@@H](O)CNCCCCCCOCCOCc2c(Cl)cccc2Cl)ccc1O` [vilanterol] (10 µM) was tested. Which SARS-CoV-2 infection rate did it give?
Its SARS-CoV-2 infection rate is 111%.

For `C[C@@]1(O)[C@H](O)[C@@H](CO)O[C@H]1n1cnc2c(NC3CCCC3)nc(Cl)nc21` (10 µM), which SARS-CoV-2 infection rate is on record?
The SARS-CoV-2 infection rate was 102%.

How did the SARS-CoV-2 infection rate turn out when `Cc1c(N)nc([C@H](CC(N)=O)NC[C@H](N)C(N)=O)nc1C(=O)N[C@H](C(=O)N[C@H](C)[C@@H](O)[C@H](C)C(=O)N[C@H](C(=O)NCCc1nc(-c2nc(C(=O)NCCC[S+](C)C)cs2)cs1)[C@@H](C)O)[C@@H](OC1OC(CO)C(O)C(O)C1OC1OC(CO)C(O)C(OC(N)=O)C1O)c1cnc[nH]1` (stereo not given in full) [bleomycin] (10 µM) was run?
Its SARS-CoV-2 infection rate is 100%.

With `CN(c1nccc(=O)[nH]1)C1CCN(c2nc3ccccc3n2Cc2ccc(F)cc2)CC1` [mizolastine] (10 µM) as the compound, how does the SARS-CoV-2 infection rate read?
Its SARS-CoV-2 infection rate is 106%.

`Clc1ccc(C(Cn2ccnc2)OCc2ccc(Sc3ccccc3)cc2)c(Cl)c1` (stereo not given) [fenticonazole] (10 µM) was tested. Which SARS-CoV-2 infection rate did it give?
Its SARS-CoV-2 infection rate is 114%.

How did the SARS-CoV-2 infection rate turn out when `CC/C(=C(/CC)c1ccc(O)cc1)c1ccc(O)cc1` [diethylstilbestrol] (10 µM) was run?
Its SARS-CoV-2 infection rate is 102%.

For `O=[N+]([O-])c1cnc(Sc2nnc(O)n2-c2ccc3c(c2)OCCO3)s1` (0.833333 µM), which SARS-CoV-2 infection rate is on record?
The SARS-CoV-2 infection rate was 76.5%.

With `O=S(=O)(c1cccc2cnccc12)N1CCCNCC1` [fasudil] (10 µM) as the compound, how does the SARS-CoV-2 infection rate read?
The SARS-CoV-2 infection rate was 100%.

How did the SARS-CoV-2 infection rate turn out when `CCN(Cc1ccc(Cl)nc1)/C(=C/[N+](=O)[O-])NC` [nitenpyram] (10 µM) was run?
Its SARS-CoV-2 infection rate is 101%.

Which SARS-CoV-2 infection rate does the source give for `CN1C(=O)CCS(=O)(=O)C1c1ccc(Cl)cc1` (stereo not given) [chlormezanone] (10 µM) here?
Its SARS-CoV-2 infection rate is 117%.

How did the SARS-CoV-2 infection rate turn out when `C[C@]1(Cn2ccnn2)[C@H](C(=O)O)N2C(=O)C[C@H]2S1(=O)=O` [tazobactam] (10 µM) was run?
Its SARS-CoV-2 infection rate is 108%.

How did the SARS-CoV-2 infection rate turn out when `O=C(Nc1cccnc1)N1CCC(Cc2cccc(Oc3ccc(C(F)(F)F)cn3)c2)CC1` (0.833333 µM) was run?
The SARS-CoV-2 infection rate was 95.5%.

For `NC(=O)c1cc([N+](=O)[O-])cc([N+](=O)[O-])c1` [nitromide] (10 µM), which SARS-CoV-2 infection rate is on record?
The SARS-CoV-2 infection rate was 83.5%.
